High-throughput results: PubChem, The Scripps Research Institute Molecular Screening Center
AHR act: AHR activators, primary screen, cell-based, luminescence, luciferase reporter, human; activation, % at 5 µM; Aryl hydrocarbon receptor (Homo sapiens), P35869; hit rate 2.5% among 320,000; AHR-responsive luciferase reporter cells; in the data active means activation above about 47%;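 further: 0% = vehicle wells and 100% = reference agonist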
Target sequence (P35869 whole entry, looked up): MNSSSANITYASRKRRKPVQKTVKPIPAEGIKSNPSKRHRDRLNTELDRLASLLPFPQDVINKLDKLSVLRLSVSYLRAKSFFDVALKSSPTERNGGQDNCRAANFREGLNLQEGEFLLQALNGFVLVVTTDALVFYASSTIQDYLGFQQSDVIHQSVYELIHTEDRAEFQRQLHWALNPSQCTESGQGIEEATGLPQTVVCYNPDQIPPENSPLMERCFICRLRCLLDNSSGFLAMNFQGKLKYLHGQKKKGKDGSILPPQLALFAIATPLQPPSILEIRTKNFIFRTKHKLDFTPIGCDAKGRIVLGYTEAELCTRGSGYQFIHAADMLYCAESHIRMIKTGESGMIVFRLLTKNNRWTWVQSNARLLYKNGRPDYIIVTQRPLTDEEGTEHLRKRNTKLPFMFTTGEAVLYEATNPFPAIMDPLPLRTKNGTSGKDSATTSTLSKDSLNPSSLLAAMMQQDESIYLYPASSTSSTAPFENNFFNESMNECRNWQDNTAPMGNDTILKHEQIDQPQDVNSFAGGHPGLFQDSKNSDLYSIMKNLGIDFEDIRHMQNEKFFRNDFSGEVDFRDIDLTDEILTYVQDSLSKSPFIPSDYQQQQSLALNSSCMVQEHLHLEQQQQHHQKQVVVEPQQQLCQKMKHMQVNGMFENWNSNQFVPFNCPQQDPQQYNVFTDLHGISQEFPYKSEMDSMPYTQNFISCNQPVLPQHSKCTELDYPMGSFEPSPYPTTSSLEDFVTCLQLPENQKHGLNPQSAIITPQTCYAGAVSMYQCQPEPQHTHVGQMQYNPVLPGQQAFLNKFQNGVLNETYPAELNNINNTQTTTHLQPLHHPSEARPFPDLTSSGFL
hcDAF12 agonist: H. contortus DAF-12 nuclear receptor activators, primary screen, cell-based, luminescence, HEK293, lit1-tk-luc reporter. HEK293 hcDAF-12 lit1-tk-luc reporter; 0% DMSO, 100% Δ7-dafachronic acid. activation, % at 6.8 µM. hit rate 1.4% among 370,000. AID 652067, 2013;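 active means activation above the mean of all tested compounds plus 3 SD, cut at about 5.5% in these data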;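 further: 100% = response to 3 µM Δ7-dafachronic acid high control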
DAX1 inh-1: DAX1 (NR0B1) inhibitors, primary screen, cell-based, HEK293, Gal4-DAX1, luciferase luminescence; Nuclear receptor subfamily 0 group B member 1 (Homo sapiens), P51843; HEK293 Gal4-DAX1 luciferase reporter; inhibition, % at 6.75 µM; hit rate 0.99% among 340,000; AID 504766, 2011;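 active means inhibition above the mean over all tested compounds plus 3 SD, cut at about 4.2% in these data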;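 further: 0% = DAX1-transfected cells with DMSO and 100% = empty-vector control cells with DMSO; inhibition shows as a rise in luminescence from relieved DAX1 repression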
ssDAF-12 act: S. stercoralis DAF-12 nuclear receptor activators, primary screen, cell-based, luminescence, HEK293, GRIP1 co-expression, lit1-tk-luc; Nuclear hormone receptor DAF-12 (Strongyloides stercoralis); HEK293 ssDAF-12/GRIP1 lit1-tk-luc reporter; % of 3 µM dafachronic acid response; activation, % at 6.8 µM; hit rate 1% among 370,000; AID 652126, 2013;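 active means activation above the mean over all tested compounds plus 3 SD, cut at about 0.9% in these data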;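 further: 0% = DMSO-only wells and 100% = 3 µM delta7-dafachronic acid wells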
DAX1 inh-2: DAX1 (NR0B1) inhibitors on StAR promoter, primary screen, cell-based, luminescence, SF-1 (NR5A1), full-length DAX-1 | AID 652010, 2013 | hit rate 1.1% among 370,000 | inhibition, % at 6.8 µM | HEK293T StAR-luciferase reporter, SF-1/DAX-1 repression relief;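 active means inhibition above the mean over all tested compounds plus 3 SD, cut at about 3.6% in these data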;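 further: 0% = DAX-1 cells with DMSO and 100% = cells lacking DAX-1 with DMSO; higher inhibition means more luminescence from relief of DAX-1 repression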
hgDAF-12 ag: H. glycines DAF-12 receptor agonists, primary screen, cell-based, luminescence, HEK293, GAL4 fusion, UAS-luciferase | HEK293 GAL4-hgDAF12 UAS-luciferase reporter, agonist luminescence; normalized to butyrate control | activation, % at 6.8 µM | hit rate 1.8% among 370,000 | AID 687014, 2013;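 active means activation above a cutoff set at the mean of all screened compounds plus 3 SD, cut at about 10% in these data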;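 further: 0% = DMSO wells and 100% = sodium butyrate wells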
* = called active by the depositor; / = no result given. Hits are enriched below; roughly 5.7% of the tested compounds scored in any of these assays.

SMILES	AHR act	hcDAF12 agonist	DAX1 inh-1	ssDAF-12 act	DAX1 inh-2	hgDAF-12 ag
CCn1c(SC(C)C(=O)Nc2nccs2)nnc1-c1ccncc1 (configuration not stated)	1.1	-0.3	0.6	-0.7	2.2	-0.2
CCOC(=O)Cc1csc(NC(=O)c2ccc3c(c2)OCO3)n1	6.8	-0.7	-0.5	-1.0	-0.7	-0.5
O=C1SC(c2ccccc2)=C/C1=C\N1CCCCC1	5.1	6.1*	-0.2	-0.4	0.7	0.6
CC[C@@H]1Cc2[nH]c(=O)[nH]c(=O)c2[C@H](c2ccc(Cl)cc2)O1	/	-3.2	/	-1.3	1.3	1.1
O=C(/C=C/c1ccccc1)Nc1ccc(Br)cn1	1.0	1.4	2.2	0.6	-1.5	13.0*
CCOC(=O)C1CCCN(C(=O)/C=C/c2ccc(Cl)cc2)C1 (configuration not stated)	2.5	-1.3	0.3	-1.5	-0.2	-1.2
C[C@@H](NC(=O)[C@H]1O[C@@H](n2cnc3c(N)ncnc32)[C@H](O)[C@@H]1O)c1cccc2ccccc12	/	-2.3	/	-0.7	1.6	-2.0
C=CCNc1nc2cc(-c3ccccc3OC)sc2c(=O)n1C	/	1.9	/	-0.4	-0.3	11.4*
COc1ccccc1NC(=O)/C=C/c1cc([N+](=O)[O-])ccc1OC(F)F	49.0*	2.8	1.3	-1.3	-0.3	-2.5
O=C1CC(SC2=NCCS2)C(=O)N1c1ccc(Br)cc1 (configuration not stated)	-0.3	-0.9	-0.3	-0.9	0.1	1.3
CCOc1ccccc1NC(=O)c1ccccc1NC(=O)c1ccco1	70.3*	3.2	2.6	-1.3	-0.4	1.2
COc1ccc(NC(=O)CS(=O)c2cccc(Cl)c2)cc1 (configuration not stated)	-1.3	-0.5	0.1	-1.2	0.9	1.4
COc1cccc(C2c3[nH]c4ccccc4c3C[C@H]3C(=O)N(CCCO)CC(=O)N23)c1OC (some centres not stated)	4.2	1.5	-1.2	-0.3	-0.4	-0.9
COCCn1c(SCC(=O)Nc2ccc(NC(C)=O)cc2)nc2ccccc2c1=O	0.2	2.5	0.4	-0.9	-0.9	1.9
COc1cc(CNc2ccc(N3CCN(C(C)=O)CC3)cc2)ccc1OCc1ccc(F)cc1	-1.3	-0.8	-0.3	-1.5	-1.1	11.2*
COc1ccc(CN(C(=O)c2snc(C(N)=O)c2N)C(C(=O)NC2CCCC2)c2ccco2)cc1 (configuration not stated)	1.1	-3.0	1.0	-1.2	-0.4	-0.5
COc1ccc(CNC(=O)c2ccc3ccccc3n2)cc1	13.3	2.9	-0.2	-0.2	0.1	-1.1
Cc1ccc2c(CC(=O)NNC(=O)c3ccccc3O)coc2c1	19.1	3.4	0.7	-0.3	1.3	3.1
O=C(CS(=O)(=O)Cc1ccccc1)N1CCc2ccccc21	29.1	2.8	-0.1	-0.1	1.6	5.4
Cc1cc(C)c(S(=O)(=O)c2ccccc2C(C)C)c(=O)[nH]1	/	-0.3	-0.6	-0.8	0.3	-2.8
Cc1ccc(C(=O)N/C(=C\c2ccc(-c3cccc([N+](=O)[O-])c3)o2)C(=O)NC(C)(C)C)cc1	55.9*	0.1	-2.5	-0.3	-0.8	-2.0
CN(C)c1ccc(NC(=O)c2cccc(C(=O)Nc3ccc(N(C)C)cc3)n2)cc1	68.0*	-0.9	-2.6	-1.0	0.2	6.6
CC(OC(=O)c1ccccc1C(=O)N(C)c1ccccc1)C(=O)Nc1ccc(C(N)=O)cc1 (configuration not stated)	4.6	-0.4	1.2	-1.4	0.4	0.0
Cc1ccc(N=Cc2ccc(N(C)C)cc2)cc1	-1.2	1.4	-0.8	-0.9	-0.1	1.9
COc1ccc(NC(=O)c2cnc(SC)nc2)cc1	-6.6	-0.9	-0.1	-1.7	-0.4	7.7
SMILES	AHR act	hcDAF12 agonist	DAX1 inh-1	ssDAF-12 act	DAX1 inh-2	hgDAF-12 ag
Cc1ccc(-c2ccnc3c(Cl)c(C)nn23)cc1	13.0	0.9	0.7	-1.1	0.5	-1.1
CCN(CC)c1ccc(/C=N/NC(=O)c2c[nH]c3ccccc23)cc1	50.5*	5.9*	-0.7	-1.1	-0.8	5.3
O=[N+]([O-])c1ccc(/C=N/Nc2ccc3ccccc3c2)o1	75.6*	6.4*	1.5	-0.1	-1.5	4.3
Cc1cc(C)c2cc(C(=O)N3CCC(N4CCCCC4)CC3)[nH]c2c1	9.9	-0.3	0.7	-0.7	4.3*	2.2
COc1ccc(-c2cc(CS(=O)(=O)c3ccccc3)on2)cc1	8.1	1.4	4.5*	-0.5	3.4	13.2*
CCCN(CCC)C(=O)c1cc(-c2ccc3c(c2)OCO3)nc2ccccc12	66.2*	/	-2.0	/	/	/
Cc1csc(NC(=O)c2cc3c(C)nn(Cc4ccccc4Cl)c3s2)n1	47.1*	-2.1	-1.5	-1.9	-1.3	-3.6
CCOCCCNC(=S)N(CCCN(C)C)Cc1cc2cc3c(cc2[nH]c1=O)OCCO3	3.8	-2.0	4.7*	-1.3	0.9	0.5
Cc1ccc(OC(=O)c2cccc(S(=O)(=O)N3CCCC3)c2)c(-n2nc3ccccc3n2)c1	37.7	0.8	3.9	-0.8	1.6	11.3*
COc1ccccc1/C=C/C(=O)N1CCc2cc(OC)c(OC)cc2C1C (configuration not stated)	1.3	-3.8	-1.4	-1.9	-0.7	-0.3
Cc1ccc(N(C)S(=O)(=O)c2cccc(C(=O)N(C)Cc3cnn(-c4ccccc4)c3)c2)cc1	/	-1.5	-1.8	-1.4	-1.5	-4.3
O=C(NC(=S)N1CCc2ccccc21)C1CCC1	11.0	5.7*	0.0	-0.6	0.0	-3.5
O=C1CC(c2ccc(S(=O)(=O)NCCOc3ccccc3)cc2)CN1 (configuration not stated)	-0.1	-2.6	0.4	-1.4	0.2	-1.0
O=C(Nc1cccc(C(=O)O)c1)/C(=C/c1ccc([N+](=O)[O-])cc1)NC(=O)c1ccccc1	1.6	-0.5	2.0	-2.2	0.5	-2.1
CC(=O)c1ccc(C(=O)N2CCCC(CO)(Cc3ccccc3C)C2)s1 (configuration not stated)	/	-2.1	0.1	-1.2	-0.3	-2.8
Cc1nn(-c2ccccc2)c(N)c1Sc1ccc([N+](=O)[O-])cc1	3.9	0.2	0.0	-1.4	-1.5	4.1
CCc1cc2c(=O)c(-c3cscn3)coc2cc1O	73.5*	5.7*	0.0	1.0*	1.3	10.9*
